# Data as given in the supplement of paper PMC4466140.
# Target: AgAbp1
# Test: SPOT peptide array binding signal intensity (averaged, normalized) (arbitrary units (background-subtracted, floor 0; scale differs between SH3 domains)); higher = stronger binding of the SH3 domain to the peptide
# How it was run: (§1)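 Binding signal refers to normalized, background-subtracted spot intensity averaged over replicates, expressed in arbitrary units that differ between domains. GST-fused SH3 domains from four yeast species were incubated at 10 μg/ml overnight at 4°C on cellulose membranes of synthetic 15-mer peptides with cysteines replaced by serines. Bound protein was detected with anti-GST antibody, an HRP anti-mouse secondary and luminol, and quantified with Genespotter.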
row,Binder,SPOT peptide array binding signal intensity
1,SAPDIPPRSPNRNAH,≤ 0
2,TPTSGPPLLPPRNTM,≤ 0

# Target: AgBbc1
# Test: as above
# How it was run: as §1
row,Binder,SPOT peptide array binding signal intensity
1,SAPDIPPRSPNRNAH,498
2,TPTSGPPLLPPRNTM,128

# Target: AgBem1-D1
# Test: as above
# How it was run: as §1
row,Binder,SPOT peptide array binding signal intensity
1,SAPDIPPRSPNRNAH,≤ 0
2,TPTSGPPLLPPRNTM,≤ 0

# Target: AgBzz1-D1
# Test: as above
# How it was run: as §1
row,Binder,SPOT peptide array binding signal intensity
1,SAPDIPPRSPNRNAH,34.5
2,TPTSGPPLLPPRNTM,15

# Target: AgBzz1-D2
# Test: as above
# How it was run: as §1
row,Binder,SPOT peptide array binding signal intensity
1,SAPDIPPRSPNRNAH,≤ 0
2,TPTSGPPLLPPRNTM,≤ 0

# Target: AgCyk3
# Test: as above
# How it was run: as §1
row,Binder,SPOT peptide array binding signal intensity
1,SAPDIPPRSPNRNAH,≤ 0
2,TPTSGPPLLPPRNTM,6

# Target: AgFus1
# Test: as above
# How it was run: as §1
row,Binder,SPOT peptide array binding signal intensity
1,SAPDIPPRSPNRNAH,≤ 0
2,TPTSGPPLLPPRNTM,≤ 0

# Target: AgHof1
# Test: as above
# How it was run: as §1
row,Binder,SPOT peptide array binding signal intensity
1,SAPDIPPRSPNRNAH,≤ 0
2,TPTSGPPLLPPRNTM,21.2

# Target: AgHse1
# Test: as above
# How it was run: as §1
row,Binder,SPOT peptide array binding signal intensity
1,SAPDIPPRSPNRNAH,≤ 0
2,TPTSGPPLLPPRNTM,65.5

# Target: AgLsb1
# Test: as above
# How it was run: as §1
row,Binder,SPOT peptide array binding signal intensity
1,SAPDIPPRSPNRNAH,324
2,TPTSGPPLLPPRNTM,778

# Target: AgLsb4
# Test: as above
# How it was run: as §1
row,Binder,SPOT peptide array binding signal intensity
1,SAPDIPPRSPNRNAH,328
2,TPTSGPPLLPPRNTM,5100

# Target: AgMyo5
# Test: as above
# How it was run: as §1
row,Binder,SPOT peptide array binding signal intensity
1,SAPDIPPRSPNRNAH,≤ 0
2,TPTSGPPLLPPRNTM,124

# Target: AgNbp2
# Test: as above
# How it was run: as §1
row,Binder,SPOT peptide array binding signal intensity
1,SAPDIPPRSPNRNAH,3.5
2,TPTSGPPLLPPRNTM,≤ 0

# Target: AgRvs167
# Test: as above
# How it was run: as §1
row,Binder,SPOT peptide array binding signal intensity
1,SAPDIPPRSPNRNAH,36.3
2,TPTSGPPLLPPRNTM,801

# Target: AgSho1
# Test: as above
# How it was run: as §1
row,Binder,SPOT peptide array binding signal intensity
1,SAPDIPPRSPNRNAH,≤ 0
2,TPTSGPPLLPPRNTM,≤ 0

# Target: AgSla1-D1-D2
# Test: as above
# How it was run: as §1
row,Binder,SPOT peptide array binding signal intensity
1,SAPDIPPRSPNRNAH,≤ 0
2,TPTSGPPLLPPRNTM,≤ 0

# Target: AgSla1-D3
# Test: as above
# How it was run: as §1
row,Binder,SPOT peptide array binding signal intensity
1,SAPDIPPRSPNRNAH,≤ 0
2,TPTSGPPLLPPRNTM,0.5

# Target: CaAbp1-D1
# Test: as above
# How it was run: as §1
row,Binder,SPOT peptide array binding signal intensity
1,SAPDIPPRSPNRNAH,≤ 0
2,TPTSGPPLLPPRNTM,≤ 0

# Target: CaAbp1-D2
# Test: as above
# How it was run: as §1
row,Binder,SPOT peptide array binding signal intensity
1,SAPDIPPRSPNRNAH,4.5
2,TPTSGPPLLPPRNTM,≤ 0

# Target: CaBbc1
# Test: as above
# How it was run: as §1
row,Binder,SPOT peptide array binding signal intensity
1,SAPDIPPRSPNRNAH,575
2,TPTSGPPLLPPRNTM,153

# Target: CaBem1-D1
# Test: as above
# How it was run: as §1
row,Binder,SPOT peptide array binding signal intensity
1,SAPDIPPRSPNRNAH,1
2,TPTSGPPLLPPRNTM,0.5

# Target: CaBzz1-D1
# Test: as above
# How it was run: as §1
row,Binder,SPOT peptide array binding signal intensity
1,SAPDIPPRSPNRNAH,85
2,TPTSGPPLLPPRNTM,91

# Target: CaBzz1-D2
# Test: as above
# How it was run: as §1
row,Binder,SPOT peptide array binding signal intensity
1,SAPDIPPRSPNRNAH,≤ 0
2,TPTSGPPLLPPRNTM,33.5

# Target: CaCyk3
# Test: as above
# How it was run: as §1
row,Binder,SPOT peptide array binding signal intensity
1,SAPDIPPRSPNRNAH,3
2,TPTSGPPLLPPRNTM,1

# Target: CaFus1
# Test: as above
# How it was run: as §1
row,Binder,SPOT peptide array binding signal intensity
1,SAPDIPPRSPNRNAH,≤ 0
2,TPTSGPPLLPPRNTM,25

# Target: CaHof1
# Test: as above
# How it was run: as §1
row,Binder,SPOT peptide array binding signal intensity
1,SAPDIPPRSPNRNAH,≤ 0
2,TPTSGPPLLPPRNTM,4.75

# Target: CaHse1
# Test: as above
# How it was run: as §1
row,Binder,SPOT peptide array binding signal intensity
1,SAPDIPPRSPNRNAH,9.75
2,TPTSGPPLLPPRNTM,100

# Target: CaLsb1
# Test: as above
# How it was run: as §1
row,Binder,SPOT peptide array binding signal intensity
1,SAPDIPPRSPNRNAH,0.25
2,TPTSGPPLLPPRNTM,5.5

# Target: CaLsb4
# Test: as above
# How it was run: as §1
row,Binder,SPOT peptide array binding signal intensity
1,SAPDIPPRSPNRNAH,4890
2,TPTSGPPLLPPRNTM,5320

# Target: CaMyo5
# Test: as above
# How it was run: as §1
row,Binder,SPOT peptide array binding signal intensity
1,SAPDIPPRSPNRNAH,≤ 0
2,TPTSGPPLLPPRNTM,36.8

# Target: CaNbp2
# Test: as above
# How it was run: as §1
row,Binder,SPOT peptide array binding signal intensity
1,SAPDIPPRSPNRNAH,≤ 0

# Target: CaRvs167
# Test: as above
# How it was run: as §1
row,Binder,SPOT peptide array binding signal intensity
1,SAPDIPPRSPNRNAH,321

# Target: CaRvs167-3
# Test: as above
# How it was run: as §1
row,Binder,SPOT peptide array binding signal intensity
1,SAPDIPPRSPNRNAH,1

# Target: CaSho1
# Test: as above
# How it was run: as §1
row,Binder,SPOT peptide array binding signal intensity
1,SAPDIPPRSPNRNAH,≤ 0

# Target: CaSla1-D1-D2
# Test: as above
# How it was run: as §1
row,Binder,SPOT peptide array binding signal intensity
1,SAPDIPPRSPNRNAH,290

# Target: CaSla1-D3
# Test: as above
# How it was run: as §1
row,Binder,SPOT peptide array binding signal intensity
1,SAPDIPPRSPNRNAH,≤ 0

# Target: ScAbp1
# Test: as above
# How it was run: as §1
row,Binder,SPOT peptide array binding signal intensity
1,SAPDIPPRSPNRNAH,4.5

# Target: ScBbc1
# Test: as above
# How it was run: as §1
row,Binder,SPOT peptide array binding signal intensity
1,SAPDIPPRSPNRNAH,35.8

# Target: ScBem1-D1
# Test: as above
# How it was run: as §1
row,Binder,SPOT peptide array binding signal intensity
1,SAPDIPPRSPNRNAH,≤ 0

# Target: ScBzz1-D1
# Test: as above
# How it was run: as §1
row,Binder,SPOT peptide array binding signal intensity
1,SAPDIPPRSPNRNAH,≤ 0

# Target: ScBzz1-D2
# Test: as above
# How it was run: as §1
row,Binder,SPOT peptide array binding signal intensity
1,SAPDIPPRSPNRNAH,≤ 0

# Target: ScCyk3
# Test: as above
# How it was run: as §1
row,Binder,SPOT peptide array binding signal intensity
1,SAPDIPPRSPNRNAH,≤ 0

# Target: ScFus1
# Test: as above
# How it was run: as §1
row,Binder,SPOT peptide array binding signal intensity
1,SAPDIPPRSPNRNAH,≤ 0

# Target: ScHof1
# Test: as above
# How it was run: as §1
row,Binder,SPOT peptide array binding signal intensity
1,SAPDIPPRSPNRNAH,≤ 0

# Target: ScHse1
# Test: as above
# How it was run: as §1
row,Binder,SPOT peptide array binding signal intensity
1,SAPDIPPRSPNRNAH,17.5

# Target: ScLsb1
# Test: as above
# How it was run: as §1
row,Binder,SPOT peptide array binding signal intensity
1,SAPDIPPRSPNRNAH,763

# Target: ScLsb2
# Test: as above
# How it was run: as §1
row,Binder,SPOT peptide array binding signal intensity
1,SAPDIPPRSPNRNAH,1090

# Target: ScLsb3
# Test: as above
# How it was run: as §1
row,Binder,SPOT peptide array binding signal intensity
1,SAPDIPPRSPNRNAH,5380

# Target: ScLsb4
# Test: as above
# How it was run: as §1
row,Binder,SPOT peptide array binding signal intensity
1,SAPDIPPRSPNRNAH,936

# Target: ScMyo3
# Test: as above
# How it was run: as §1
row,Binder,SPOT peptide array binding signal intensity
1,SAPDIPPRSPNRNAH,≤ 0

# Target: ScMyo5
# Test: as above
# How it was run: as §1
row,Binder,SPOT peptide array binding signal intensity
1,SAPDIPPRSPNRNAH,≤ 0

# Target: ScNbp2
# Test: as above
# How it was run: as §1
row,Binder,SPOT peptide array binding signal intensity
1,SAPDIPPRSPNRNAH,57

# Target: ScPex13
# Test: as above
# How it was run: as §1
row,Binder,SPOT peptide array binding signal intensity
1,SAPDIPPRSPNRNAH,130

# Target: ScRvs167
# Test: as above
# How it was run: as §1
row,Binder,SPOT peptide array binding signal intensity
1,SAPDIPPRSPNRNAH,1360

# Target: ScSho1
# Test: as above
# How it was run: as §1
row,Binder,SPOT peptide array binding signal intensity
1,SAPDIPPRSPNRNAH,13.5

# Target: ScSla1-D1-D2
# Test: as above
# How it was run: as §1
row,Binder,SPOT peptide array binding signal intensity
1,SAPDIPPRSPNRNAH,134

# Target: ScSla1-D3
# Test: as above
# How it was run: as §1
row,Binder,SPOT peptide array binding signal intensity
1,SAPDIPPRSPNRNAH,≤ 0

# Target: SpAbp1-D1
# Test: as above
# How it was run: as §1
row,Binder,SPOT peptide array binding signal intensity
1,SAPDIPPRSPNRNAH,≤ 0

# Target: SpBbc1
# Test: as above
# How it was run: as §1
row,Binder,SPOT peptide array binding signal intensity
1,SAPDIPPRSPNRNAH,3.5

# Target: SpBzz1-D1
# Test: as above
# How it was run: as §1
row,Binder,SPOT peptide array binding signal intensity
1,SAPDIPPRSPNRNAH,≤ 0

# Target: SpBzz1-D2
# Test: as above
# How it was run: as §1
row,Binder,SPOT peptide array binding signal intensity
1,SAPDIPPRSPNRNAH,≤ 0

# Target: SpCyk3
# Test: as above
# How it was run: as §1
row,Binder,SPOT peptide array binding signal intensity
1,SAPDIPPRSPNRNAH,≤ 0

# Target: SpHof1
# Test: as above
# How it was run: as §1
row,Binder,SPOT peptide array binding signal intensity
1,SAPDIPPRSPNRNAH,0.75

# Target: SpHof1-2
# Test: as above
# How it was run: as §1
row,Binder,SPOT peptide array binding signal intensity
1,SAPDIPPRSPNRNAH,≤ 0

# Target: SpHof1-3
# Test: as above
# How it was run: as §1
row,Binder,SPOT peptide array binding signal intensity
1,SAPDIPPRSPNRNAH,1

# Target: SpHse1
# Test: as above
# How it was run: as §1
row,Binder,SPOT peptide array binding signal intensity
1,SAPDIPPRSPNRNAH,12

# Target: SpLsb1
# Test: as above
# How it was run: as §1
row,Binder,SPOT peptide array binding signal intensity
1,SAPDIPPRSPNRNAH,540

# Target: SpLsb4
# Test: as above
# How it was run: as §1
row,Binder,SPOT peptide array binding signal intensity
1,SAPDIPPRSPNRNAH,6620

# Target: SpMyo1
# Test: as above
# How it was run: as §1
row,Binder,SPOT peptide array binding signal intensity
1,SAPDIPPRSPNRNAH,≤ 0

# Target: SpNbp2
# Test: as above
# How it was run: as §1
row,Binder,SPOT peptide array binding signal intensity
1,SAPDIPPRSPNRNAH,59.5

# Target: SpPex13
# Test: as above
# How it was run: as §1
row,Binder,SPOT peptide array binding signal intensity
1,SAPDIPPRSPNRNAH,≤ 0

# Target: SpRvs167
# Test: as above
# How it was run: as §1
row,Binder,SPOT peptide array binding signal intensity
1,SAPDIPPRSPNRNAH,1600

# Target: SpSla1-D1-D2
# Test: as above
# How it was run: as §1
row,Binder,SPOT peptide array binding signal intensity
1,SAPDIPPRSPNRNAH,≤ 0

# Target: SpSla1-D3
# Test: as above
# How it was run: as §1
row,Binder,SPOT peptide array binding signal intensity
1,SAPDIPPRSPNRNAH,≤ 0
